# Test results: PubChem BioAssay (NCATS)
# Results filed as inconclusive are left out. Entries that show only a call come without a potency. Calls of active or inactive are those of the source. Calls follow the shape of the dose curve; as a rule, active = well fitted inhibition curve with a large enough effect; inconclusive = small, poorly fitted or top-dose-only effect; inactive = no such curve, though single readings can be large or run the other way.
# Assay: Primary fluorescence-based thiol-reactive (MSTI) qHTS assay for identification of artifact compounds. (AID 1845221); also: nearly all actives have a fitted effect of over 65% in size
# Conditions: MSTI thiol-reactivity probe, 1 h; series mostly up to 53.8 µM
# In short: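 In PBS pH 7.4 with 2% DMSO, each compound met 4 uM MSTI for one hour at ambient temperature, shielded from light, before fluorescence detection.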
# Potency is read from the fitted curve at half-maximal effect.
row,SMILES,Potency
1,CC1=C[C@@H]2[C@@H]([C@@H](O)C[C@@]3(C)[C@H]2C[C@@H](C)[C@]3(O)C(=O)CO)[C@@]2(C)Cc3cnn(-c4ccccc4)c3C=C12,inactive
2,C[C@H](c1ccc(F)cc1CCCC(=O)O)N(c1cc(F)ccc1F)S(=O)(=O)c1ccc(Cl)cc1,inactive
3,O=S(=O)(O)c1ccc2cc(N=Nc3cc(S(=O)(=O)O)c4cccnc4c3O)ccc2c1,150 nM (active)
4,Cc1cc(-c2ncc(CC(=O)Nc3ccc(-c4cnccn4)cn3)cc2C)ccn1,inactive
5,N#Cc1ccc(Oc2ccc3c(c2)COB3O)cc1,inactive
6,O=C(CCCN1CCN(c2ccc(F)cc2)CC1)NC1c2ccccc2CSc2ccccc21 (stereo not given),inactive
7,COc1ccc(-c2nc3ccc(C4=NNC(=O)CC4C)cc3[nH]2)cc1 (stereo not given),inactive
8,CC[C@H](CC#N)OC(=O)N[C@@H](C)c1cccc(NC(=O)Nc2ccc(-c3cnco3)c(OC)c2)c1,inactive
9,COc1nccc(-c2c(-c3ccc(F)cc3)ncn2C2CCNCC2)n1,inactive
10,NS(=O)(=O)c1ccc(Nc2nc(OCC3CCCCC3)c3[nH]cnc3n2)cc1,inactive
11,CS(=O)(=O)c1ccc(C2=C(c3ccccc3)C(=O)OC2)cc1,inactive
12,CNC(=O)c1c(-c2ccc(F)cc2)oc2cc(N(CCO)S(C)(=O)=O)c(C3CC3)cc12,inactive
13,NS(=O)(=O)c1cc(Cl)c(Cl)c(S(N)(=O)=O)c1,inactive
14,CN1c2ccccc2C(=O)N2CCc3c([nH]c4ccccc34)C21 (stereo not given),inactive
15,Cc1ccc2c(c1)C(=O)[C@]1(O)CCN(c3ccccc3)C1=N2,inactive
